aDG glyco act = activators of alpha-DG glycosylation, primary screen, uHTS, Pro5-aDG cells, AlphaScreen; alpha-DG glycosylation AlphaScreen (IIH6); 0% Pro5, 100% B10-LARGE cell signal; activation, % at 10 µM; hit rate 0.22% among 360,000; AID 624168, 2012;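 active = activation of at least 8% versus controls, or a plate z-score of at least 8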;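 also: Pro5 are CHO cells carrying HIG-tagged alpha-DG that lacks glycosylation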
A3G deaminase = APOBEC3G DNA deaminase inhibitors, primary screen, biochemical, fluorescence, single-stranded DNA substrate, uHTS; DNA dC->dU-editing enzyme APOBEC-3G (Homo sapiens), Q9HC16; recombinant A3G, ssDNA deamination FAM/TAMRA fluorescence; inhibition, % at 20 µM; hit rate 0.28% among 330,000; AID 493012, 2011;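 active = inhibition of at least 40% at 20 µM, with no more than 30% in the related APOBEC3A deaminase screen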
Target sequence (Q9HC16 whole entry, looked up): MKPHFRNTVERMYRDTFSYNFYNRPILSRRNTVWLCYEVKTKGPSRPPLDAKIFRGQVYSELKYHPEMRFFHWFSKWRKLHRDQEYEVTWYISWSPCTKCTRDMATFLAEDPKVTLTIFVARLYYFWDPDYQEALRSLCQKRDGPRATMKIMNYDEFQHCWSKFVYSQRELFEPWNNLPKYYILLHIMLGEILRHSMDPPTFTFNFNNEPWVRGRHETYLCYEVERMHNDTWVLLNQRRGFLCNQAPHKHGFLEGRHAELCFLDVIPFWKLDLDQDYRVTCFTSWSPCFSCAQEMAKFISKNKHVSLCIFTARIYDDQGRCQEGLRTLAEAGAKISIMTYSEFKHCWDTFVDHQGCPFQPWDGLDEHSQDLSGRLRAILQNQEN
PHOSPHO1 inh = PubChem AID 1565. Phosphoethanolamine/phosphocholine phosphatase (Homo sapiens), Q8TCT1. inhibition, % at 13.3 µM. hit rate 1.1% among 290,000. recombinant PHOSPHO1, absorbance phosphatase assay; in the data active = inhibition above about 60%
ALR H2O2 inh = inhibitors of human ALR sulfhydryl oxidase, primary screen, biochemical, H2O2 detection, HRP-luminol luminescence, single point; FAD-linked sulfhydryl oxidase ALR (Homo sapiens), P55789; purified ALR, DTT oxidation; inhibition, % (concentration not given with the values); hit rate 3.8% among 290,000; AID 485317, 2010;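 active = mean replicate inhibition above about 79%, with every replicate also reaching it, limit read from the data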
rCAG binder = binders of r(CAG) RNA repeats, primary screen, biochemical, fluorescence | r(CAG) RNA repeat, TO-PRO-1 dye displacement fluorescence | inhibition, % at 3 µM | hit rate 1.3% among 370,000;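 active = inhibition above the plate cutoff, the mean of all test compounds on that plate plus 3 SD, cut at about 35% in these data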;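 also: higher means more dye released from RNA so lower well fluorescence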
A3A deaminase = APOBEC3A ssDNA deaminase inhibitors, primary screen, selectivity assay for APOBEC3G inhibitor project, biochemical, FAM/TAMRA oligo cleavage fluorescence | AID 493011, 2011 | hit rate 0.41% among 330,000 | recombinant A3A, FAM/TAMRA ssDNA deamination fluorescence | inhibition, % at 20 µM | DNA dC->dU-editing enzyme APOBEC-3A (Homo sapiens), P31941;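 active = at least 40% inhibition at 20 µM here, with at most 30% in a related deaminase screen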
rCAG bind conf = small molecules binding CAG repeat RNA – biochemical, fluorescence, confirmation; shares compounds with rCAG binder; r(CAG) RNA repeat, TO-PRO-1 dye displacement fluorescence; inhibition, % at 3 µM; hit rate 70% among 4,300; AID 652065, 2013;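 active = inhibition above a per-plate cutoff, the mean inhibition of sample wells plus 3 SD, cut at about 35% in these data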;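 also: loss of TO-PRO-1 fluorescence as compound displaces dye from 1x1 AA loop RNA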
dCAG dye counter = displacement of TO-PRO-1 from CAG DNA duplex, counter-screen for rCAG RNA repeat binder project, biochemical, fluorescence, TO-PRO-1 dye, d(CAG) DNA oligo | inhibition, % at 3 µM | AID 652068, 2013 | shares compounds with rCAG binder | hit rate 94% among 4,300 | d(CAG) DNA oligo TO-PRO-1 dye displacement;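 active = inhibition above its plate's cutoff, the mean test-well inhibition plus 3 SD, cut at about 4.8% in these data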;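 also: hits displace the dye from DNA and so lower well fluorescence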
dCAG dye DR = inhibitors of DNA CAG/GTC TO-PRO-1 complex, dose response, counter-screen for rCAG RNA repeat binder project, biochemical, fluorescence, TO-PRO-1 dye. hit rate 20% among 250. IC50, µM. shares compounds with rCAG binder. DNA CAG/GTC duplex TO-PRO-1 dye displacement fluorescence; in the data active = IC50 below about 10 µM
Of the large screens only hits and unclear results are named; the others gave an inactive call (follow-up assays come after a bar, where shown). This is a sample that favours compounds with a hit; in the whole collection about 5.4% have one here.

CCN1CCN(c2ccc(S(=O)(=O)N3CCCCC3)cc2NC(=O)c2ccc(F)cc2)CC1	none (no result: ALR H2O2 inh)
N#C/C(=N\Nc1ccc(S(=O)(=O)N2CCCCC2)cc1)C(N)=S	none
COc1ccc(C(C)=NNS(=O)(=O)c2ccc(C)cc2)cc1OC	none (no result: A3G deaminase, PHOSPHO1 inh, ALR H2O2 inh, A3A deaminase)
Cc1ccc(S(=O)(=O)N2CCOCC2)cc1NC(=O)CSc1ccc(Cl)cc1	none (no result: PHOSPHO1 inh)
Cc1ccc(C2=Nn3c(COc4ccc(Cl)cc4)nnc3SC2CC(=O)O)cc1 (configuration not stated)	ALR H2O2 inh 97.5, rCAG binder 47.1 | rCAG bind conf 41.5 | dCAG dye counter 10.5
O=C(O)c1ccc(S(=O)(=O)N(CCc2ccccc2)Cc2ccc(Cl)cc2)cc1	rCAG binder 72.1 (no result: ALR H2O2 inh) | rCAG bind conf 71.2 | dCAG dye counter 34.5 | dCAG dye DR inactive
CCN(CC)c1ccc(NC(=O)CSc2nnc(-c3ccc(Cl)cc3)n2Cc2ccco2)cc1	none (no result: aDG glyco act, A3G deaminase, PHOSPHO1 inh, ALR H2O2 inh, A3A deaminase)
C/C(=N/NC(=O)c1sc(NS(=O)(=O)c2ccccc2)nc1C)c1ccc(F)cc1	rCAG binder 84 | rCAG bind conf 49 | dCAG dye counter 15
COc1cc(/C=C(\C(=O)O)c2ccc(S(=O)(=O)N3CCCC3)s2)cc(OC)c1	none (no result: PHOSPHO1 inh, ALR H2O2 inh)
COc1cccc(CNC(=O)C2C3C=CC4(CN(Cc5ccccc5)C(=O)C24)O3)c1OC (configuration not stated)	none (no result: aDG glyco act, A3G deaminase, PHOSPHO1 inh, ALR H2O2 inh, A3A deaminase)
CC(c1ccccc1)C(NC(=O)OCC1c2ccccc2-c2ccccc21)C(=O)O (configuration not stated)	rCAG binder 46 (no result: PHOSPHO1 inh) | rCAG bind conf 42 | dCAG dye counter 8.9
CCOC(=O)c1sc2nc(OCCN3CCOCC3)cc(C)c2c1N	none (no result: A3G deaminase, PHOSPHO1 inh, ALR H2O2 inh, A3A deaminase)
CC(=O)Nc1cccc(C(=O)NC(C)c2ccc(-n3ccnc3)cc2)c1 (configuration not stated)	none
CCOc1ccc(Br)cc1S(=O)(=O)Nc1ccc(Cl)c(S(=O)(=O)N(C)C)c1	rCAG binder 35.8 | rCAG bind conf inactive | dCAG dye counter 9.0
COc1cccc(C(=O)N(CCN2CCOCC2)Cc2ccc(OC)c(OC)c2)c1	none (no result: aDG glyco act, A3G deaminase, PHOSPHO1 inh, ALR H2O2 inh, A3A deaminase)
O=C(COC(=O)c1ccc(Sc2ncn[nH]2)c([N+](=O)[O-])c1)Nc1ccc(Cl)c(Cl)c1	rCAG binder 64.1 (no result: aDG glyco act, A3G deaminase, PHOSPHO1 inh, ALR H2O2 inh, A3A deaminase) | rCAG bind conf 46.4 | dCAG dye counter 13.9
Cc1ccc(/C=C(\C#N)C(=O)NC(C)C)o1	none
CCOc1ccc(-c2ccc(NS(=O)(=O)c3cc([N+](=O)[O-])c(C)c([N+](=O)[O-])c3)cc2)nn1	rCAG binder 67.7 | rCAG bind conf 44.1 | dCAG dye counter 13.7
COc1cc(C)c(/C=C/C(C)=C/C=C/C(C)=C/C(=O)O)c(C)c1C	rCAG binder 46.6 (no result: PHOSPHO1 inh, ALR H2O2 inh) | rCAG bind conf 53.5 | dCAG dye counter 17.4
O=C(CN1CCCC1c1cccs1)Nc1cc(S(=O)(=O)N2CCCCC2)ccc1Cl (configuration not stated)	none (no result: A3G deaminase, PHOSPHO1 inh, ALR H2O2 inh, A3A deaminase)
O=C(CN1c2ccccc2Sc2ccccc21)NNC(=S)Nc1ccc(Cl)cc1	rCAG binder 62 (no result: ALR H2O2 inh) | rCAG bind conf 65 | dCAG dye counter 31 | dCAG dye DR inactive
COc1ccccc1NC(=S)N(CCN1CCOCC1)Cc1ccccc1F	none

Source: PubChem
